Measurements taken from PubChem BioAssay AID2391 (Southern Research Specialized Biocontainment Screening …, 2010).
About 410 (0.13%) of roughly 310,000 compounds were called active. About 2% were inconclusive and are not listed. These entries were drawn from the full list. Entries with a potency or affinity are not part of this list. Unmarked numbers belong to inactive results. No rule for the calls is given here.

Experiment: RSV antiviral activity via CPE protection, HEp-2 cells, primary 10 µM value included (AID 2391)
Conditions: RSV-induced CPE inhibition, at 10 µM, stronger effect = higher value

Structure (SMILES)	CPE inhibition [%]
Cc1cccc(-c2nc(CSCC(=O)N3CCN(Cc4ccc5c(c4)OCO5)CC3)c(C)o2)c1	4.52
O=C(O)c1ccc(N2C(=O)CC(SC(=NCc3ccc4c(c3)OCO4)Nc3ccccc3)C2=O)cc1 (stereo unspecified)	5.3
CCOc1ccc(NC(=NCc2ccc3c(c2)OCO3)SC2CC(=O)N(c3ccccc3)C2=O)cc1 (stereo unspecified)	1.98
CCOc1ccc(NC(=NCc2ccc3c(c2)OCO3)SC2CC(=O)N(c3ccc(OCC)cc3)C2=O)cc1 (stereo unspecified)	2.56
O=C1CC(SC(=NCc2ccc3c(c2)OCO3)Nc2ccccc2)C(=O)N1c1ccccc1 (stereo unspecified)	3.83
COc1ccc(CN2C(=O)c3cccnc3C2=O)cc1S(=O)(=O)N(C)c1cccc(C)c1	1.8
O=C(Nc1ccc(Cn2cccn2)cc1)c1ccc(COc2cccc(Br)c2)cc1	-0.58
Cc1ccc(C(=O)NCC2CCCN2S(=O)(=O)c2cccs2)cc1C (stereo unspecified)	1.81
CCCC(=O)Nc1ccc(-c2nc3cc(C)ccc3o2)cc1	40.7
CCCC(=O)Nc1cccc(-c2nc3cc(C)c(C)cc3o2)c1	1.54
Cc1ccc(-c2nc3cc(NC(=O)C(C)C)ccc3o2)cc1C	14.6
Cc1ccc(-c2nc3cc(NC(=O)C(C)C)ccc3o2)cc1	4.38
CCC(C)NCC(=O)Nc1ccc(-c2nc3cc(NC(=O)CNC(C)CC)ccc3o2)cc1 (stereo unspecified)	1.28
CCC(C)c1ccc2oc(-c3ccc(NC(=O)c4ncn[nH]4)cc3)nc2c1 (stereo unspecified)	9.89
Clc1ccc(CSc2ccc(-c3cccnc3)nn2)cc1	20.4
Cc1c(C(=O)OCC(=O)Nc2c(C)n(C)n(-c3ccccc3)c2=O)oc2ccccc12	0.38
Cc1cc(OCC(O)CN2CCCC2)cc(C)c1Cl (stereo unspecified)	-0.91
CC(C)n1c(SCC(=O)N2CCCC2)nc2c1c(=O)n(C)c(=O)n2C	-0.46
CCCN(Cc1nnc(-c2ccccc2Cl)o1)C(=O)c1oc2ccccc2c1C	44
O=C(c1ccccc1)c1cc([N+](=O)[O-])ccc1N1CCCC1	3.67
S=c1nccc(-c2cccs2)[nH]1	5.75
O=C1c2ccccc2NC2(CCCC2)N1N=C1CCCC1	2.08
O=C1CC(NCc2ccccc2F)C(=O)N1c1ccccc1 (stereo unspecified)	0.44

Structure (SMILES)	CPE inhibition [%]
Cc1ccc(NC(=O)CCS(=O)(=O)c2cccc3nonc23)c(Cl)c1	0.71
COC(=O)c1ccc(CSc2nc3ccccc3c(=O)n2CC(C)C)o1	4.85
COC(=O)c1ccc(Cn2nnc3ccccc3c2=O)o1	4.91
Cc1c(C)c2ccc(OCC(=O)Nc3nccs3)cc2oc1=O	20.3
COc1ccc(OC)c(N(C(=O)c2ccco2)C(C(=O)NC2CCCC2)c2ccc(N3CCOCC3)cc2)c1 (stereo unspecified)	1.32
COc1cc(/C=C2\SC(=S)N(NS(=O)(=O)c3ccccc3)C2=O)ccc1O	4.97
CCOc1ccc(/C=C2\SC(=S)N(NS(=O)(=O)c3ccccc3)C2=O)cc1OC	2.94
CN1CCN(C(=O)c2cc(Cl)cc(Cl)c2NC(=O)c2ccco2)CC1	0.57
Cc1cc(NC(=O)c2cc3ccccc3o2)ccc1NC(=O)c1ccccc1	5.86
O=C(Nc1ccc(NC(=O)c2cc3ccccc3o2)cc1)c1ccc2c(c1)OCCO2	6.03
Cc1ccc(N(CC(=O)NCCc2ccc(F)cc2)S(=O)(=O)c2ccc(Cl)c([N+](=O)[O-])c2)c(C)c1	3.85
Cc1cc(C)c2nc(N3CCC(C(=O)NCCCN4CCCCC4)CC3)sc2c1	21.9
Cc1cccc(S(=O)(=O)Nc2ccc(-c3cn4ccccc4n3)cc2)c1	21
COC(=O)Cn1c(=NC(=O)c2cccc(OC)c2)sc2cc(OC)ccc21	1.97
NNC(=O)c1cc(-c2ccccc2)sc1N	1.27
Nc1c(C(=O)N/N=C/c2ccc(Cl)cc2)cnn1-c1ccccc1	0.12
CC(C)CCN1CCN(Cc2cccn2-c2nccs2)CC1CCO (stereo unspecified)	1.17
OCCC1CN(Cc2cccn2-c2nccs2)CCN1Cc1ccccc1 (stereo unspecified)	-1.03
COc1ccc(Cn2nnnc2C(c2cccs2)N2CCOCC2)cc1 (stereo unspecified)	0.05
CC(=O)Nc1ccc(NC(=O)c2c(C)nn(Cc3ccccc3)c2Cl)cc1	5.46
Cc1nn(-c2ccccc2Cl)c(Cl)c1/C=N/Nc1nc2ccccc2s1	4.62
Cc1nn(-c2ccccc2Cl)c(Cl)c1/C=N/Nc1cccc(C(=O)O)c1	3.47
CCC(C(=O)Nc1c2c(nn1C(C)(C)C)CS(=O)(=O)C2)c1ccccc1 (stereo unspecified)	1.09
